Data from PubChem BioAssay (Tox21).
Records with an inconclusive call do not appear. Where a call stands in place of a potency, no number is given. Values without a mark were called inactive. Active and inactive are the calls of the source. Unless noted, calls follow the shape of the dose curve; as a rule, active = well fitted curve in the direction sought with a large enough effect in the repeat runs; inconclusive = weak or mixed curves; inactive = no such curve, though single readings can be large; an effect the other way counts as inactive or inconclusive.

What was measured:
[1] = qHTS assay to identify small molecule agonists of the peroxisome proliferator-activated receptor delta (PPARd) signaling pathway - cell viability counter screen (AID 743211); also: nearly all actives have a fitted effect of over 55% in size
Method in brief: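 Tox21 library compounds, delivered in DMSO, were incubated 17 h with PPARd-bla HEK293H cells; cytotoxicity was taken from CellTiter-Glo luminescence read 30 min after reagent addition.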

[2] = target: Peroxisome proliferator-activated receptor delta (Homo sapiens) (UniProt Q03181); assay: qHTS assay to identify small molecule agonists of the peroxisome proliferator-activated receptor delta (PPARd) signaling pathway (AID 743212; calls by dose curve; also: potency is read from the fitted curve at half-maximal effect)
Method in brief: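 HEK293H PPARd-bla cells; 5 h preincubation 37 C/5% CO2; compound (DMSO) 37 C; LiveBLAzer B/G FRET substrate 2 h RT; fluorescence intensity.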

[3] = qHTS assay to identify small molecule antagonists of the peroxisome proliferator-activated receptor delta (PPARd) signaling pathway - cell viability counter screen (AID 743213); also: nearly all actives have a fitted effect of over 50% in size
Method in brief: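 In this counter screen, HEK293H cells carrying a UAS-beta-lactamase reporter are co-treated with test compounds and 300 nM L165041 (final) for 17 h at 37 C; cell viability is quantified by CellTiter-Glo luminescence.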

[4] = target: Peroxisome proliferator-activated receptor delta (Homo sapiens) (UniProt Q03181); assay: qHTS assay to identify small molecule antagonists of the peroxisome proliferator-activated receptor delta (PPARd) signaling pathway (AID 743215; active = well fitted inhibition curve with a large enough effect in the signal ratio in the repeat runs, not every such curve was filed as active; the % refers to the signal ratio;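 also: cells stimulated with agonist L165041 at 300 nM final during compound exposure; series mostly up to about 62 µM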)
Method in brief: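 PPARd-bla HEK293H cells (UAS-bla reporter) preincubated 5 h, then given compound plus 300 nM final L165041 agonist for 17 h at 37 C. Beta-lactamase activity read by LiveBLAzer B/G FRET substrate fluorescence after 2 h at room temperature.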

[5] = qHTS assay to identify small molecule agonists of the farnesoid-X-receptor (FXR) signaling pathway - cell viability counter screen (AID 743218); also: nearly all actives have a fitted effect of over 45% in size
Method in brief: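 FXR-UAS-bla HEK 293T cells exposed to compounds for 16 h at 37C. Cytotoxicity read in the same wells by CellTiter-Glo luminescence after 30 min at room temperature, following the beta-lactamase FRET read.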

[6] = qHTS assay to identify small molecule antagonists of the farnesoid-X-receptor (FXR) signaling pathway - cell viability counter screen (AID 743221; active = well fitted cell-killing curve with a large enough effect in the repeat runs, not every such curve was filed as active; also: nearly all actives have a fitted effect of over 50% in size)
Method in brief: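 Cytotoxicity is taken from ATP luminescence (CellTiter-Glo, 30 min, room temperature) in FXR-bla HEK 293T cells previously incubated 16 h at 37 C with compound and chenodeoxycholic acid at 50 uM final.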

[7] = target: Vitamin D3 receptor (Homo sapiens) (UniProt P11473); assay: qHTS assay to identify small molecule agonists of the vitamin D receptor (VDR) signaling pathway (AID 743222; calls by dose curve)
Method in brief: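 VDR-bla cells plated 4 h at 37 C, then exposed to compounds for 16 h at 37 C. Beta-lactamase reporter activity measured by fluorescence after 2 h room-temperature loading with LiveBLAzer B/G FRET substrate.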

[8] = target: Vitamin D3 receptor (Homo sapiens) (UniProt P11473); assay: qHTS assay to identify small molecule antagonists of the vitamin D receptor (VDR) signaling pathway (AID 743223; active = well fitted inhibition curve with a large enough effect in the signal ratio in the repeat runs, not every such curve was filed as active; the % refers to the signal ratio)
Method in brief: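 Quantitative HTS in VDR-bla reporter cells stimulated with 1alpha,25-dihydroxyvitamin D3, 3 nM final. Compound exposure 16 h, 37C, 5% CO2. Read-out: beta-lactamase FRET substrate fluorescence, 2 h RT.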

[9] = qHTS assay to identify small molecule agonists of the vitamin D receptor (VDR) signaling pathway - cell viability counter screen (AID 743224); also: series mostly up to about 63 µM; nearly all actives have a fitted effect of over 50% in size
Method in brief: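 VDR-bla cells, 4 h after plating, exposed to compounds for 16 h at 37C; viability then read in the same wells as CellTiter-Glo luminescence after 30 min at room temperature, following the bla FRET read.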

[10] = qHTS assay to identify small molecule antagonists of the vitamin D receptor (VDR) signaling pathway - cell viability counter screen (AID 743225); also: nearly all actives have a fitted effect of over 50% in size
Method in brief: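 Same-well multiplex: following 16 h treatment of HEK 293T cells carrying a UAS-driven beta-lactamase reporter with compound and agonist (3 nM final), and a 2 h FRET substrate step, CellTiter-Glo was added and luminescence read after 30 min.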

[11] = qHTS assay to identify small molecule agonists of the NFkB signaling pathway (AID 1159509; active = well fitted curve in the direction sought with a large enough effect in the signal ratio in the repeat runs, not every such curve was filed as active; the % refers to the signal ratio; also: series mostly up to about 61 µM)
Method in brief: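 NFkB-bla ME-180 cells carry a beta-lactamase reporter under an NF-kB response element. They were plated overnight, then exposed to compounds for 5 h at 37 C. Read-out is LiveBLAzer FRET after 1.5 hr at room temperature (405 nm excitation; 460/530 nm emission).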

[12] = qHTS assay to identify small molecule agonists of the NFkB signaling pathway - cell viability counter screen (AID 1159515; calls by dose curve; also: series mostly up to about 61 µM; nearly all actives have a fitted effect of over 55% in size)
Method in brief: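 NFkB-bla ME-180 cells, 2,000/well, plated overnight at 37 C; compound added for 5 hr at 37 C. Viability read in the same wells as the bla reporter, by CellTiter-Glo luminescence after 30 min at room temperature.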

[13] = qHTS assay to identify small molecule agonists of the endoplasmic reticulum stress response signaling pathway (AID 1159516; active = well fitted activation curve with a large enough effect in the signal ratio in the repeat runs, not every such curve was filed as active; the % refers to the signal ratio)
Method in brief: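 CellSensor ESRE-bla HeLa cells, 1,500 per well, plated overnight, then exposed to compounds for 5 hr at 37 C. Beta-lactamase reporter read with LiveBLAzer B/G FRET substrate after 2 hr at room temperature, 405 nm excitation, 460 and 530 nm emission.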

[14] = qHTS assay to identify small molecule agonists of the endoplasmic reticulum stress response signaling pathway - cell viability counter screen (AID 1159517; calls by dose curve)
Method in brief: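 HeLa cells carrying an ESRE-driven beta-lactamase reporter receive compound for 5 hr at 37 C. Cell viability is then gauged with CellTiter-Glo by luminescence, 30 min at room temperature.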

[15] = qHTS assay to identify small molecule antagonists of the retinoid-related orphan receptor gamma (ROR-gamma) signaling pathway - cell viability counter screen (AID 1159520); also: nearly all actives have a fitted effect of over 50% in size
Method in brief: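 Cytotoxicity was read from cellular ATP (CellTiter-Glo luminescence) after 16 hr at 37 C with 1 uM doxycycline induction. The inducer was added 2 hr after compound transfer to Tet-on ROR gamma CHO cells.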

[16] = target: Nuclear receptor ROR-gamma (Homo sapiens) (UniProt P51449); assay: qHTS assay to identify small molecule antagonists of the retinoid-related orphan receptor gamma (ROR-gamma) signaling pathway (AID 1159521)
Method in brief: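 Inducible-expression reporter assay: doxycycline (1 uM final) switched on RORγ in CHO cells bearing a ROR response element-luciferase construct, with test compounds present from 2 h beforehand. Decreased luminescence after 16 h defined antagonist activity.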

[17] = qHTS assay to identify small molecule agonists of the AP-1 signaling pathway - cell viability counter screen (AID 1159525; calls by dose curve; also: nearly all actives have a fitted effect of over 55% in size)
Method in brief: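 Luminescent ATP readout (Cell Titer Glo, 30 min RT), normalised to DMSO and tetra n-octyl ammonium bromide controls. Cells were ME-180 AP-1-bla in 0.5% dialyzed FBS Opti-MEM, with a 5 h, 37 °C compound exposure.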

[18] = qHTS assay to identify small molecule agonists of the AP-1 signaling pathway (AID 1159526; calls by dose curve)
[19] = target: Bile acid receptor (Homo sapiens) (UniProt Q96RI1); assay: qHTS assay to identify small molecule antagonists of the farnesoid-X-receptor (FXR) signaling pathway (AID 743217; active = well fitted inhibition curve with a large enough effect in the signal ratio in the repeat runs, not every such curve was filed as active; the % refers to the signal ratio)
Method in brief: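 FXR-UAS-bla HEK 293T cells (beta-lactamase reporter) given compound plus chenodeoxycholic acid (50 uM final), 16 h at 37C. LiveBLAzer B/G FRET substrate added for 2 h at room temperature; fluorescence read.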

[20] = target: Bile acid receptor (Homo sapiens) (UniProt Q96RI1); assay: qHTS assay to identify small molecule agonists of the farnesoid-X-receptor (FXR) signaling pathway (AID 743220; active = well fitted activation curve with a large enough effect in the signal ratio in the repeat runs, not every such curve was filed as active; the % refers to the signal ratio)
Method in brief: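 Beta-lactamase reporter under UAS control in GeneBLAzer FXR HEK 293T cells (5000/well) measured with LiveBLAzer FRET substrate after 2 h at room temperature. Compound exposure lasted 16 h at 37C.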

Chain of Bile acid receptor (Homo sapiens) (Q96RI1 whole entry, looked up): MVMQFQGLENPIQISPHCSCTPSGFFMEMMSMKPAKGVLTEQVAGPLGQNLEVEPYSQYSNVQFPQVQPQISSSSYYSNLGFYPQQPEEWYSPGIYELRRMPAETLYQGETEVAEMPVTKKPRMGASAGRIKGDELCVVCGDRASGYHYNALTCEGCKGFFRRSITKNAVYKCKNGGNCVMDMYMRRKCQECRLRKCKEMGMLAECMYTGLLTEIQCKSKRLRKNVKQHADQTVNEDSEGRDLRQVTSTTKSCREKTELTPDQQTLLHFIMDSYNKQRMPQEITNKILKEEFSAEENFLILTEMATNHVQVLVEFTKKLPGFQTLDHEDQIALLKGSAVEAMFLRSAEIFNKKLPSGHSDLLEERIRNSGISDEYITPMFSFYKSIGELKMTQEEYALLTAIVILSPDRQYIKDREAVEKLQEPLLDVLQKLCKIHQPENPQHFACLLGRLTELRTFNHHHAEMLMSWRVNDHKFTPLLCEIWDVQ
Chain of Vitamin D3 receptor (Homo sapiens) (P11473 whole entry, looked up): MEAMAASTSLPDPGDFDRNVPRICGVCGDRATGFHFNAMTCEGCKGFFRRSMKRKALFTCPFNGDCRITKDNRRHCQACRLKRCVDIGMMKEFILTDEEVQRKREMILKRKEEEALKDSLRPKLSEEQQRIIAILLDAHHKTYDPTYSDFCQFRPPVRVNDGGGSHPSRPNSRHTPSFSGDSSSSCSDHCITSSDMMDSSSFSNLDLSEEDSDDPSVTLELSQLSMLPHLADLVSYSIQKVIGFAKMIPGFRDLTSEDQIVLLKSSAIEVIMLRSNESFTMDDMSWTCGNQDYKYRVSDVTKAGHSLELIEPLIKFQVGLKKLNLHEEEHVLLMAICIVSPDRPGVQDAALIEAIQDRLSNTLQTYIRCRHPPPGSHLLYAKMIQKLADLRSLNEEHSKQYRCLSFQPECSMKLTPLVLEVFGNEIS
Chain of Peroxisome proliferator-activated receptor delta (Homo sapiens) (Q03181 whole entry, looked up): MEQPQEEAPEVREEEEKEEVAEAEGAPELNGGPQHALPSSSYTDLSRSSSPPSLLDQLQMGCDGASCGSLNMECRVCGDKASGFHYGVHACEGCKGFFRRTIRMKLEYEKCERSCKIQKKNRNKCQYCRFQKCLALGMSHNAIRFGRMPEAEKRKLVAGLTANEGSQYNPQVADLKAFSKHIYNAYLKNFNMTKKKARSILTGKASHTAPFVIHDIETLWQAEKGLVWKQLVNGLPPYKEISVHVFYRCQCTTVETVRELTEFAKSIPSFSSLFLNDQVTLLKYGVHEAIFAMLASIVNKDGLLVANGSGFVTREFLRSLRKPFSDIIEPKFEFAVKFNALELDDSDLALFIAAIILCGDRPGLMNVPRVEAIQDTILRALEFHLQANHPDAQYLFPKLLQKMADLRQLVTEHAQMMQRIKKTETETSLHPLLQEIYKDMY

Row | Compound | Potency [1] | Potency [2] | Potency [3] | outcome [4] | Potency [5] | Potency [6] | outcome [7] | outcome [8] | outcome [9] | outcome [10] | outcome [11] | outcome [12] | outcome [13] | outcome [14] | Potency [15] | Potency [16] | outcome [17] | Potency [18] | outcome [19] | outcome [20]
1 | CC(C)(C)N | inactive | inactive | inactive | inactive | inactive | inactive | inactive | inactive | inactive | inactive | inactive | inactive | inactive | inactive | inactive | inactive | inactive | inactive |  | 
2 | CC(C)=CCC/C(C)=C/C=N/O | inactive | inactive | inactive | inactive | inactive | inactive | inactive | inactive | inactive |  | inactive | inactive | inactive | inactive | inactive | inactive | inactive | inactive | inactive | inactive
3 | COC(=O)Cc1cccc2ccccc12 | inactive | inactive | inactive | inactive | inactive | inactive | inactive | inactive | inactive | inactive | inactive | inactive | inactive | inactive | inactive | inactive | inactive | inactive |  | 
4 | Cc1ccc(NC=O)c(C)c1 | inactive | inactive | inactive | inactive | inactive | inactive | inactive | inactive | inactive | inactive | inactive | inactive | inactive | inactive | inactive | inactive | inactive | inactive | inactive | 
5 | CNc1ccccc1 | inactive | inactive | inactive | inactive | inactive | inactive | inactive | inactive | inactive | inactive | inactive | inactive | inactive | inactive | inactive | inactive | inactive | inactive |  | 
6 | CC(C(=O)O)c1ccc2c(c1)Cc1cccnc1O2 (centres undefined) | inactive | inactive | inactive | inactive | inactive | inactive | inactive | inactive | inactive | inactive | inactive | inactive | inactive | inactive | inactive | inactive | inactive | inactive |  | 
7 | CC1=C(C)C(=O)C(C(CCCCCC(=O)O)c2ccccc2)=C(C)C1=O (centres undefined) | inactive | 29.8 µM (active) | inactive | inactive | inactive | inactive | inactive |  | inactive | inactive | inactive | inactive | inactive | inactive | inactive | inactive | inactive | inactive | inactive | 
8 | N#Cc1ccc(CC(=O)c2cccc(C(F)(F)F)c2)cc1 | inactive | inactive | inactive | inactive | inactive |  | inactive |  | inactive |  | inactive | inactive | inactive | inactive | inactive | inactive | inactive | inactive |  | 
9 | Cc1ccc2c(Cl)cc(Cl)c(O)c2n1 | inactive | inactive | inactive |  |  |  | inactive | inactive | inactive | inactive | inactive | inactive | inactive | inactive | inactive | inactive | inactive | inactive |  | 
10 | O=C(Cl)c1cc(Cl)cc(Cl)c1 | inactive | inactive | inactive |  | inactive | inactive | inactive | inactive | inactive | inactive | inactive | inactive | inactive | inactive | inactive | inactive | inactive | inactive |  | 
11 | COc1cc(C)c(Cc2cnc(N)nc2N)cc1OC | inactive | inactive | inactive | inactive | inactive |  |  |  | inactive | inactive | inactive | inactive | inactive | inactive | inactive | inactive | inactive | inactive |  | 
12 | Cc1c(Cl)cccc1[N+](=O)[O-] | inactive | inactive |  | inactive | inactive | inactive | inactive |  | inactive | inactive | inactive | inactive | inactive | inactive | inactive | inactive | inactive | inactive | inactive | inactive
13 | CC(C)NC(=O)c1ccccc1N | inactive | inactive | inactive |  | inactive |  | inactive | inactive | inactive | inactive | inactive | inactive | inactive | inactive | inactive | inactive | inactive | inactive | inactive | inactive
14 | O=C1c2ccccc2C(=O)c2c1ccc(O)c2O | inactive | inactive | inactive | inactive | inactive | inactive |  |  | inactive | inactive | inactive | inactive | inactive | inactive | inactive | inactive | inactive | inactive |  | 
15 | CCC[Si](OC)(OC)OC | inactive | inactive |  | inactive | inactive | inactive | inactive | inactive | inactive |  | inactive | inactive | inactive | inactive | inactive | inactive | inactive | inactive | inactive | 
16 | CCOC(OCC)OCC | inactive | inactive | inactive |  | inactive | inactive | inactive | inactive | inactive | inactive | inactive | inactive | inactive | inactive | inactive | inactive | inactive | inactive | inactive | inactive
17 | CC(C)(O)C(=O)O | inactive | inactive | inactive | inactive | inactive |  | inactive | inactive | inactive |  | inactive | inactive | inactive | inactive | inactive | inactive | inactive | inactive |  | 
